Data: PubChem BioAssay
Activity calls are given as the source filed them.

How the values were obtained:
[1] = test system: PRMT1 (protein arginine N-methyltransferase 1); experiment: PRMT1 binders on small-molecule microarrays, primary screen, biochemical, small-molecule microarray, 635 nm fluorescence (AID 1088); settings: small-molecule microarray binding, higher = more signal;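 further: binding of Prmt1 protein to compounds spotted on small-molecule microarray slides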
[2] = yeast growth modulation, basal conditions, primary screen, YJM789 clinical isolate, OD600, 24 h (AID 1089);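 further: growth of clinical yeast isolate S. cerevisiae YJM 789 seeded 1000 cells per well; test concentration not given here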; settings: S. cerevisiae YJM789 growth, higher = more signal, called active from +8 up or from −8 down
[3] = fission yeast growth modulation, primary screen, strain 972, OD600, 24 h, no modulator (AID 1090);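 further: basal condition with compound alone and no growth modifier present; test concentration not given here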; settings: S. pombe 972 growth, higher = more signal, called active from +8 up or from −8 down
[4] = S. cerevisiae growth modulation with rapamycin, primary screen, strain BY4716, OD600, 96 h (AID 1091); settings: higher = more signal, called active from +8 up or from −8 down; further: test concentration not given here
[5] = molecular target: Torsin-1A-interacting protein 2 (Homo sapiens) (UniProt Q8NFQ8); experiment: LULL1 binders on small-molecule microarray, primary screen, cell lysate, human LULL1 lysate, 635/667 nm fluorescence (AID 1092); settings: hLULL1 lysate binding, 635 nm fluorescence, higher = more signal;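 further: probe is lysate of COS7 cells overexpressing human LULL1; score merges per-feature 667 nm fluorescence with signal-to-noise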
[6] = E. coli growth modulation, two-sided OD650, primary screen, E. coli filamentation project, strain DRC41, 24 h (AID 1093); settings: OD650, 24 h, higher = more signal, called active from +8 up or from −8 down;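 further: MC1000 strain lacking acrAB efflux and sulA so SOS filamentation is blocked; test concentration not given here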
[7] = small-molecule microarray binders of probe aLefty2, primary screen, biochemical, biotinylated probe, 635/667 nm fluorescence (AID 1094); settings: higher = more signal;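 further: score merges spot fluorescence near 667 nm with spot signal-to-noise ratio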
[8] = test system: Noggin (protein binding on small-molecule microarray); experiment: Noggin binders on small-molecule microarray, primary screen, biochemical, 635/667 nm fluorescence (AID 1095); settings: 635 nm fluorescence, higher = more signal;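 further: score merges 667 nm feature fluorescence with signal to noise over triplicate slides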
[9] = molecular target: Neurogenic locus notch homolog protein 3 (Homo sapiens) (UniProt Q9UM47); experiment: NOTCH3 binders on small-molecule microarray, primary screen, biochemical, 635/667 nm fluorescence (AID 1096); settings: NOTCH3 binding, 635 nm fluorescence, higher = more signal
[10] = small-molecule microarray binders of probe aEGFR, primary screen, biochemical, biotinylated probe, 635/667 nm fluorescence (AID 1097); settings: higher = more signal;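 further: probe is a biotinylated anti-EGFR antibody binding compounds printed on slides; score combines fluorescence near 667 nm and signal to noise of each spot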
[11] = test system: Plasmodium falciparum Sir2 (PF13_0152, Sir2A); experiment: pfSir2 binders on small-molecule microarrays, primary screen, biochemical, small-molecule microarray, 635 nm fluorescence (AID 1098); settings: small-molecule microarray binding, fluorescence 635 nm; higher = more signal;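 further: score merges spot fluorescence intensity with its signal-to-noise ratio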
[12] = small-molecule microarray binders of probe aDKK1, primary screen, biochemical, biotinylated probe, 635/667 nm fluorescence (AID 1099); settings: higher = more signal;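 further: score merges 667nm spot fluorescence with signal to noise across triplicate slides; reference of the scale not given here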
[13] = small-molecule microarray binders of probe aCHRDL2, primary screen, biochemical, biotinylated probe, 635/667 nm fluorescence (AID 1100); settings: higher = more signal
[14] = splicing luciferase reporter signal modulators, primary screen, spliceosome inhibition project, cell-based, HEK293, splice +/- reporter (AID 1101); settings: luminescence, 24 h, higher = more signal, called active from +8 up or from −8 down;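 further: HEK293 cells carrying a splicing-competent luciferase reporter gene; test concentration not given here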
[15] = molecular target: Fibroblast growth factor 10 (Homo sapiens) (UniProt O15520); experiment: FGF10 binders on small-molecule microarrays, primary screen, biochemical, small-molecule microarray, 635 nm fluorescence (AID 1102); settings: FGF10 binding, fluorescence 635 nm, higher = more signal
[16] = test system: glycogen synthase kinase-3 (GSK3A per assay name; protocol says GSK3B); experiment: GSK3 binders on small-molecule microarrays, primary screen, biochemical, small-molecule microarray, 635 nm fluorescence, GSK3A (AID 1103); settings: small-molecule microarray binding, fluorescence 635 nm; higher = more signal; further: the record names both GSK3A and GSK3B
[17] = molecular target: Epidermal growth factor receptor (Homo sapiens) (UniProt P00533); experiment: EGFR binders on small-molecule microarrays, primary screen, biochemical, small-molecule microarray, 635 nm fluorescence (AID 1104); settings: EGFR binding, higher = more signal;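 further: score merges 667 nm emission intensity with spot signal to noise over triplicate slides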
[18] = molecular target: Follistatin-related protein 3 (Homo sapiens) (UniProt O95633); experiment: FSTL3 binders on small-molecule microarrays, primary screen, biochemical, small-molecule microarray, 635 nm fluorescence (AID 1105); settings: FSTL3 binding, higher = more signal;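 further: score merges emission near 667 nm and signal to noise per printed spot across three slides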
[19] = molecular target: Dickkopf-related protein 1 (Homo sapiens) (UniProt O94907); experiment: DKK1 binders on small-molecule microarrays, primary screen, biochemical, small-molecule microarray, 635 nm fluorescence scan (AID 1106); settings: DKK1 binding, higher = more signal;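 further: score merges emission near 667 nm with signal to noise over three replicate slides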
[20] = test system: Inhibin beta A chain (activin A); experiment: INHBA (activin A) binders on microarrays, primary screen, biochemical, small-molecule microarray, 635 nm fluorescence scan (AID 1107); settings: small-molecule microarray binding, higher = more signal;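 further: mouse activin A protein probed at 4.33 µg/mL on printed slides; score merges bound-protein fluorescence near 667 nm with spot signal-to-noise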

Neurogenic locus notch homolog protein 3 (Homo sapiens), sequence (Q9UM47 whole entry, looked up): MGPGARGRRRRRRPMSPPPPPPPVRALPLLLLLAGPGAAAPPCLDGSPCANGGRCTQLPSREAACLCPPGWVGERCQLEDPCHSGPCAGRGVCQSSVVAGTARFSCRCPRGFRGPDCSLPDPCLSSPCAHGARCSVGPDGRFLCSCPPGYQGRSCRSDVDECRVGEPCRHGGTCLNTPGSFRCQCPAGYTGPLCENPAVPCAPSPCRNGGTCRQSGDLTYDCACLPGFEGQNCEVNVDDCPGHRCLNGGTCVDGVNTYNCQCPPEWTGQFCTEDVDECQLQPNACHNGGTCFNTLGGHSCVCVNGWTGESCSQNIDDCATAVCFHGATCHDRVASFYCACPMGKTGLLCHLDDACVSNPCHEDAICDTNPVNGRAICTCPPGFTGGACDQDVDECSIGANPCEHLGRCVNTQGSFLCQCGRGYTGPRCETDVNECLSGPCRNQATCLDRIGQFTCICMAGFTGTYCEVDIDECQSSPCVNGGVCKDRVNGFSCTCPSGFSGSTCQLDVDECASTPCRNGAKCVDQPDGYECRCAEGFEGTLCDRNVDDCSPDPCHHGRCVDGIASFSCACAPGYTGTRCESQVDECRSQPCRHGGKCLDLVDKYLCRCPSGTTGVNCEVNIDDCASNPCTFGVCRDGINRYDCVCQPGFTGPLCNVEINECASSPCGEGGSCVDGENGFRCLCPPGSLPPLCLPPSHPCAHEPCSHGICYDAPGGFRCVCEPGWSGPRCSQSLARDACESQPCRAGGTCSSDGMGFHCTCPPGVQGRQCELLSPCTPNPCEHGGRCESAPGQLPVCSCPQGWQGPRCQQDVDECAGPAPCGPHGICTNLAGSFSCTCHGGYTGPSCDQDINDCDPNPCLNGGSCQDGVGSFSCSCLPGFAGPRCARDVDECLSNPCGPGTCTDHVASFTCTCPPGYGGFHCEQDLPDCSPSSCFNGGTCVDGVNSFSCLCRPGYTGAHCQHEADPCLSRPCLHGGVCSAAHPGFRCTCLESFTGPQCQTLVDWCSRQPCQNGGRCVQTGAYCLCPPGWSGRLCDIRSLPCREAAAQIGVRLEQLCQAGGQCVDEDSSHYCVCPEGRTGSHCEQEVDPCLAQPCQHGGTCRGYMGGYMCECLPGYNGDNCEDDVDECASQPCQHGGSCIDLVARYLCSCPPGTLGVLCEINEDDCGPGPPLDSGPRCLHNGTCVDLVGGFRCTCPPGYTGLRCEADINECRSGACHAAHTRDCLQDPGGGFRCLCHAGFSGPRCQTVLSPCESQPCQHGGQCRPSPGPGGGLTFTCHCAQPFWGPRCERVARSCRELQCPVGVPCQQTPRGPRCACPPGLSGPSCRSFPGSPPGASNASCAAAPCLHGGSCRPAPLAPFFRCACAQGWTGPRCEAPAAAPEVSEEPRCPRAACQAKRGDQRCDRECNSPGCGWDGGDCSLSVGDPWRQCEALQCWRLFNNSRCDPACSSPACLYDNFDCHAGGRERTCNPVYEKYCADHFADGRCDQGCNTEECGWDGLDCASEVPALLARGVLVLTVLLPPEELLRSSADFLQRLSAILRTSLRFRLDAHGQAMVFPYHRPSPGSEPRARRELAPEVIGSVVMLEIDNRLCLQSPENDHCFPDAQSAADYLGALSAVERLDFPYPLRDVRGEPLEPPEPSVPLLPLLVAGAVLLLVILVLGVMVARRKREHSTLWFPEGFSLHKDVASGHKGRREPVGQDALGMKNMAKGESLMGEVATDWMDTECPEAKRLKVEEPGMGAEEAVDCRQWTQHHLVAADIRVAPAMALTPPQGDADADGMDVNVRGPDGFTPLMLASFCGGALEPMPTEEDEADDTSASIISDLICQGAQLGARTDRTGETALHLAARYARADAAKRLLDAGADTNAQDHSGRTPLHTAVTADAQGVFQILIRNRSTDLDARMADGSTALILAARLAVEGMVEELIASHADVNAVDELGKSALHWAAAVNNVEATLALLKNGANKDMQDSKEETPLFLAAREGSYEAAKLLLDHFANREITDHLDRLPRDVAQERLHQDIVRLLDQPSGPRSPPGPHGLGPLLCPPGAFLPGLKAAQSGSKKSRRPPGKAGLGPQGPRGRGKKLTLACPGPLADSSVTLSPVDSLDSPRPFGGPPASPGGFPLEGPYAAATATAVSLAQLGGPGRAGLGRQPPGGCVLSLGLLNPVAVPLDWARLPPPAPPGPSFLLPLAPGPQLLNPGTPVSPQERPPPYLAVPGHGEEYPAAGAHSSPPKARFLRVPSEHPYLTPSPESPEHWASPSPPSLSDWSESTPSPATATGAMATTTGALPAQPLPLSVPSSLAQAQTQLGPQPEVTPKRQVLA
Follistatin-related protein 3 (Homo sapiens), sequence (O95633 whole entry, looked up): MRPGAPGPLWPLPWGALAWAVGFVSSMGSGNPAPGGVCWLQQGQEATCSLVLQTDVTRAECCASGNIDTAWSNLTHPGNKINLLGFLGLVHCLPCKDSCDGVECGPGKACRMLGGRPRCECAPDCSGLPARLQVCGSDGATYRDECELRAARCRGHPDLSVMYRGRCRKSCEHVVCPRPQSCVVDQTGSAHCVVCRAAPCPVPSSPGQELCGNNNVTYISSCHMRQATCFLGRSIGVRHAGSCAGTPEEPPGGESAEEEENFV
Dickkopf-related protein 1 (Homo sapiens), sequence (O94907 whole entry, looked up): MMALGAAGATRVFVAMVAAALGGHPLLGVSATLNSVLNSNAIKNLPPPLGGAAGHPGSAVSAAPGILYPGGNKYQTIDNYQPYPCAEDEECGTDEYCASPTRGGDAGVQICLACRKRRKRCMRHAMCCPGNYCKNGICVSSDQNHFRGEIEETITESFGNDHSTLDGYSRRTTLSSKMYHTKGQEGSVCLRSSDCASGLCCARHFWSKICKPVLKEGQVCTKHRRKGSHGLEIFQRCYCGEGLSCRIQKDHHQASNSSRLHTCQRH
Torsin-1A-interacting protein 2 (Homo sapiens), sequence (Q8NFQ8 whole entry, looked up): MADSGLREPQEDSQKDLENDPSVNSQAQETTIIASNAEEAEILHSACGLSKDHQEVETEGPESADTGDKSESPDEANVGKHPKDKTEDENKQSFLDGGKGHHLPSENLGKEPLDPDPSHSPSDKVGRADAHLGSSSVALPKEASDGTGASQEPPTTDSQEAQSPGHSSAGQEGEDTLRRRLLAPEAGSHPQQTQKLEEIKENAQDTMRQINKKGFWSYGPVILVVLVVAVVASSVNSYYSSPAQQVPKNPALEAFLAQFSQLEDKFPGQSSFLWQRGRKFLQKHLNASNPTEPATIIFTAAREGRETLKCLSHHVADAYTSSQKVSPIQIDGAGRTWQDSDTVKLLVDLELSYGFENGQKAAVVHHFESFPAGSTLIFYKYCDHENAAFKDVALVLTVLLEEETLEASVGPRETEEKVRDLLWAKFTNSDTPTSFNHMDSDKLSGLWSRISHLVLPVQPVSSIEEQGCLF
Fibroblast growth factor 10 (Homo sapiens), sequence (O15520 whole entry, looked up): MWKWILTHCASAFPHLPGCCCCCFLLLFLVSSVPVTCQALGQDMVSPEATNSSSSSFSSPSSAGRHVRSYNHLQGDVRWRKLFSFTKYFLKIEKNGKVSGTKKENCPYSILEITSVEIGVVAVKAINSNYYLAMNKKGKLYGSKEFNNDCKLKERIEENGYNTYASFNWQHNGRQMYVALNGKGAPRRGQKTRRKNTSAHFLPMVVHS
Epidermal growth factor receptor (Homo sapiens), sequence (P00533 whole entry, looked up): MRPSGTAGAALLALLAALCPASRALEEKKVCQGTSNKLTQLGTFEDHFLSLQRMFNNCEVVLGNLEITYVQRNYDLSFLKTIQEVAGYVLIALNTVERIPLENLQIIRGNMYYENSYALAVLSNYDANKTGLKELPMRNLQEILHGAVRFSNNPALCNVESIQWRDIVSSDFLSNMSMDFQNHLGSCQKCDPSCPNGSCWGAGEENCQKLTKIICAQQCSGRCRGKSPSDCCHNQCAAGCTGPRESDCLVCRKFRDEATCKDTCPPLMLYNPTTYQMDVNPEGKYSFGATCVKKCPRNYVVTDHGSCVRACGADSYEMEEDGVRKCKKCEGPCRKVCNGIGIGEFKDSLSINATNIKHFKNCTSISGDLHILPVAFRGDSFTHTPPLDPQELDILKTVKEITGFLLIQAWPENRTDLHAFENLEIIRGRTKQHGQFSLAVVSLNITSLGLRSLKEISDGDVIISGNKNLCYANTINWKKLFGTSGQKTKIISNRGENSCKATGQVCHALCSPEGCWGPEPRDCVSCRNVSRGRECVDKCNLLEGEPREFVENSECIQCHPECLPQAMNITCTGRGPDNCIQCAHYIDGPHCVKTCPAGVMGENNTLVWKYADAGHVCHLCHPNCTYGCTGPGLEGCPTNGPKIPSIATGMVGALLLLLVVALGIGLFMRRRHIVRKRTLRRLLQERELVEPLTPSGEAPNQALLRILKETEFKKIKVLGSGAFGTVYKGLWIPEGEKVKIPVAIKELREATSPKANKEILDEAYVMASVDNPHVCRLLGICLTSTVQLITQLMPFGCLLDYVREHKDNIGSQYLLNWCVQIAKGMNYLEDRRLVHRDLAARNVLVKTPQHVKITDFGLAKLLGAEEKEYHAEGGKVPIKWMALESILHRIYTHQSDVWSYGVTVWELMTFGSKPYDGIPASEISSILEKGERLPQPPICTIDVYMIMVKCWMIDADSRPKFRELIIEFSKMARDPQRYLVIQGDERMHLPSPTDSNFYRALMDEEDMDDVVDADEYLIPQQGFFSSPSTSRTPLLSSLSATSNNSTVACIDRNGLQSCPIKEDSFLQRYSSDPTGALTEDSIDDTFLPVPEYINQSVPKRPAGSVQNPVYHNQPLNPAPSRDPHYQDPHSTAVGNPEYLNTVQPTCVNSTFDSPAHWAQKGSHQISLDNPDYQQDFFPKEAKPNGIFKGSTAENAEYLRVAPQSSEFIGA

Row | SMILES | composite z-score [1] | z-score [2] | z-score [3] | z-score [4] | composite z-score [5] | z-score [6] | composite z-score [7] | composite z-score [8] | composite z-score [9] | composite z-score [10] | composite z-score [11] | composite z-score [12] | composite z-score [13] | z-score [14] | composite z-score [15] | composite z-score [16] | composite z-score [17] | composite z-score [18] | composite z-score [19] | composite z-score [20]
1 | COCCCNC(=O)[C@@]1(C)c2ccccc2C(=O)N(Cc2cc(C(F)(F)F)cc(C(F)(F)F)c2)[C@H]1c1ccc(CO)cc1 | 1.55 | -0.122 (inactive) | 0.585 (inactive) | -0.777 (inactive) | 3.01 | 0.666 (inactive) | -0.166 | -1.08 | -0.134 | -0.26 | 1.48 | -0.0291 | 0.945 | 0.803 (inactive) | -0.607 | -0.514 | -1.24 | -0.875 | -1.62 | -0.754
2 | CC(C)C(=C=CC[C@@H](O)c1ccccc1OCCO)C[C@@H](O)c1ccccn1 | 0.439 | 2.46 (inactive) | -0.18 (inactive) | -1.1 (inactive) | 2.67 | -0.0287 (inactive) | -0.126 | 0.538 | 0.878 | -0.099 | 1.52 | -0.235 | -0.448 | 0.446 (inactive) | 1.05 | 0.556 | 0.141 | 0.425 | 0.34 | 0.715
3 | CC(=O)Nc1cc(Br)ccc1C(=O)O | 0.183 | -0.0103 (inactive) | 0.331 (inactive) | 0.178 (inactive) | 1.33 | -0.18 (inactive) | -0.0006 | 0.201 | 0.482 | -0.156 | 0.976 | 1.34 | 0.0861 | -0.841 (inactive) | 0.225 | 0.157 | -0.433 | 0.0984 | -0.44 | -0.27
4 | CC(C)C(O)C1C=CC2C(=O)N(c3ccccc3)C(=O)C2N1Nc1ccc(C#N)cc1 (stereo not given) | 1.04 | -0.108 (inactive) | 0.349 (inactive) | 1.39 (inactive) | 3.17 | -0.364 (inactive) | 0.576 | -0.388 | 0.903 | 0.154 | 1.08 | 1.27 | 1.26 | 0.251 (inactive) | 1.17 | 0.681 | 0.0839 | 1.22 | -0.512 | 0.942
5 | CC(C)NC(=O)[C@@H]1c2ccccc2C(=O)N(Cc2ccccc2Cl)[C@H]1c1ccc(CO)cc1 | 1.4 | 0.759 (inactive) | 0.247 (inactive) | 0.173 (inactive) | 1.8 | 1.19 (inactive) | -0.053 | -0.384 | 0.143 | -0.287 | 0.284 | 0.0098 | 0.448 | 0.62 (inactive) | -0.584 | 0.0016 | -0.903 | -0.398 | -0.645 | 0.365
